According to PubChem BioAssay:
Calls of active or inactive are those of the source.

How the values were obtained:
[1] = system: Plasmodium falciparum Sir2 (PF13_0152, Sir2A); assay: Plasmodium falciparum Sir2A binding compounds – biochemical, small-molecule microarray, 635 nm fluorescence, primary screen (AID 1098); conditions: fluorescence 635 nm, higher = more signal;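 note: score merges spot fluorescence intensity with its signal-to-noise ratio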
[2] = probe aDKK1 binding to arrayed compounds – biochemical, biotinylated probe, 635/667 nm fluorescence, primary screen (AID 1099); conditions: small-molecule microarray, higher = more signal;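 note: score merges 667nm spot fluorescence with signal to noise across triplicate slides; reference of the scale not given here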
[3] = probe aCHRDL2 binding to arrayed compounds – biochemical, biotinylated probe, 635/667 nm fluorescence, primary screen (AID 1100); conditions: small-molecule microarray, higher = more signal
[4] = change in splice reporter luminescence, either direction, cell-based, HEK293, spliceosome inhibition project, primary screen (AID 1101); conditions: HEK293 splicing luciferase reporter, 24 h, higher = more signal, called active from +8 up or from −8 down;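 note: HEK293 cells carrying a splicing-competent luciferase reporter gene; test concentration not given here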
[5] = target: Fibroblast growth factor 10 (Homo sapiens) (UniProt O15520); assay: compounds binding fibroblast growth factor 10 – biochemical, small-molecule microarray, 635 nm fluorescence, primary screen (AID 1102); conditions: FGF10 binding, fluorescence 635 nm, higher = more signal
[6] = system: glycogen synthase kinase-3 (GSK3A per assay name; protocol says GSK3B); assay: compounds binding glycogen synthase kinase-3 – biochemical, small-molecule microarray, 635 nm fluorescence, GSK3A, primary screen (AID 1103); conditions: fluorescence 635 nm, higher = more signal; note: the record names both GSK3A and GSK3B
[7] = target: Epidermal growth factor receptor (Homo sapiens) (UniProt P00533); assay: compounds binding epidermal growth factor receptor – biochemical, small-molecule microarray, 635 nm fluorescence, primary screen (AID 1104); conditions: EGFR binding, higher = more signal;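 note: score merges 667 nm emission intensity with spot signal to noise over triplicate slides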
[8] = target: Follistatin-related protein 3 (Homo sapiens) (UniProt O95633); assay: compounds binding follistatin-related protein 3 – biochemical, small-molecule microarray, 635 nm fluorescence, primary screen (AID 1105); conditions: FSTL3 binding, higher = more signal;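 note: score merges emission near 667 nm and signal to noise per printed spot across three slides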
[9] = target: Dickkopf-related protein 1 (Homo sapiens) (UniProt O94907); assay: small molecules binding DKK1 protein – biochemical, small-molecule microarray, 635 nm fluorescence scan, primary screen (AID 1106); conditions: higher = more signal;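 note: score merges emission near 667 nm with signal to noise over three replicate slides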
[10] = system: Inhibin beta A chain (activin A); assay: small molecules binding activin A – biochemical, small-molecule microarray, 635 nm fluorescence scan, primary screen (AID 1107); conditions: INHBA, higher = more signal;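 note: mouse activin A protein probed at 4.33 µg/mL on printed slides; score merges bound-protein fluorescence near 667 nm with spot signal-to-noise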

Fibroblast growth factor 10 (Homo sapiens), sequence (O15520 whole entry, looked up): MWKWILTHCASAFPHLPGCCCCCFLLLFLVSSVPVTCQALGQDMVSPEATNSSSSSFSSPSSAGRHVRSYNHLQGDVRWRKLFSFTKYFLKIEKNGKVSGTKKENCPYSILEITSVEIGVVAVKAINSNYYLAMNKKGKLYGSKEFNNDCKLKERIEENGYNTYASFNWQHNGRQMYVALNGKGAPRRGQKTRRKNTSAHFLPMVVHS
Dickkopf-related protein 1 (Homo sapiens), sequence (O94907 whole entry, looked up): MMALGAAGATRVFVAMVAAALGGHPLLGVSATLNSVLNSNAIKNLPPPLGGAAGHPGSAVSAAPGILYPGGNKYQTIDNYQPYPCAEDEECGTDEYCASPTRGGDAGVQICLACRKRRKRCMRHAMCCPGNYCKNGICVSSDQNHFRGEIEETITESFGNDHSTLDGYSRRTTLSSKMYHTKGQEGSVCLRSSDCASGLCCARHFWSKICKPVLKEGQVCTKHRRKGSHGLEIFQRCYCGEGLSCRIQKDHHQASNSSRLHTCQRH
Follistatin-related protein 3 (Homo sapiens), sequence (O95633 whole entry, looked up): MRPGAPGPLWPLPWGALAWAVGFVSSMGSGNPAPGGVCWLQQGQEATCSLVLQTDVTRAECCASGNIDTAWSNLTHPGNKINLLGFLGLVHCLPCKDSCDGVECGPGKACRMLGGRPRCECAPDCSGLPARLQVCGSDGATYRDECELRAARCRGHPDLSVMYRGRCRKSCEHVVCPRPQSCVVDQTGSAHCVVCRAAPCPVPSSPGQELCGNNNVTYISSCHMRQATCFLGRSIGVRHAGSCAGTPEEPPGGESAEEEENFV
Epidermal growth factor receptor (Homo sapiens), sequence (P00533 whole entry, looked up): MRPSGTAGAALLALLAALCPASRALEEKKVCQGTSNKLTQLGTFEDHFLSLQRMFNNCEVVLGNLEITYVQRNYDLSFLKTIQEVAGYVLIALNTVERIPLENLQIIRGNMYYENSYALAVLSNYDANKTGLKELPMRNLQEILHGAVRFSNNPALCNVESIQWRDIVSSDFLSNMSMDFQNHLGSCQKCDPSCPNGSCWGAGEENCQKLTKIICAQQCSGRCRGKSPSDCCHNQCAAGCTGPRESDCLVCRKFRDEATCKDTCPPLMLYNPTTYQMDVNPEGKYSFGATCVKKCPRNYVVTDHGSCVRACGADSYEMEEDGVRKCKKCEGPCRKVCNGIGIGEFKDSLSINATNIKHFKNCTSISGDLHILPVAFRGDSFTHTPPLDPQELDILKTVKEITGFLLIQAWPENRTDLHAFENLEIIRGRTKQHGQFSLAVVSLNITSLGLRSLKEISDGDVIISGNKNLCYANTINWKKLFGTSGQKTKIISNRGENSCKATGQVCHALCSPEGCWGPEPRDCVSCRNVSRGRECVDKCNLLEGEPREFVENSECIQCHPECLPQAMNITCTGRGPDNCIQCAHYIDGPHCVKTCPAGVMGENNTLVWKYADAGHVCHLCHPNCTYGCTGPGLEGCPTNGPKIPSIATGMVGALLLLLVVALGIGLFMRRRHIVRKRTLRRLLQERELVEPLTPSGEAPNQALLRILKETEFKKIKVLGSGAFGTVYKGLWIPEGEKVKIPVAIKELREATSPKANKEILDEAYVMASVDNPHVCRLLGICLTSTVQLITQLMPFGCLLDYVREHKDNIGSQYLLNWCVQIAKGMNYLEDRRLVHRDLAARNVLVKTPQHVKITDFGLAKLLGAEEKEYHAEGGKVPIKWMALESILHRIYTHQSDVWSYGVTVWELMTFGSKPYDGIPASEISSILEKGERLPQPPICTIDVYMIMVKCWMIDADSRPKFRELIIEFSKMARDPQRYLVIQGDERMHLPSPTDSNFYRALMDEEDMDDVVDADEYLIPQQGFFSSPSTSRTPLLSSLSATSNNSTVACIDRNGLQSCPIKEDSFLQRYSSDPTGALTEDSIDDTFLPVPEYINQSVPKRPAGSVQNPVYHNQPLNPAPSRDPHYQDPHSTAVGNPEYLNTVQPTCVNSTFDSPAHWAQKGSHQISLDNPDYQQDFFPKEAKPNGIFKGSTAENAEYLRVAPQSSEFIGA

SMILES	composite z-score [1]	composite z-score [2]	composite z-score [3]	z-score [4]	composite z-score [5]	composite z-score [6]	composite z-score [7]	composite z-score [8]	composite z-score [9]	composite z-score [10]
C=CC[C@]1(C(=O)NCc2ccccc2)COC(c2ccc(OCCCO)cc2)=N1	1.49	1.43	1.6	0.589 (inactive)	-0.215	-0.9	-1.47	0.101	-0.301	0.792
CC(C)c1ccc(NN2C(C(O)C(C)C)C=CC3C(=O)N(c4ccccc4)C(=O)C32)cc1 (stereo not given)	1.06	1.26	1.14	0.437 (inactive)	0.651	1.31	0.389	0.926	-0.103	0.496
O=C1C2C=CC(C(O)c3ccc([N+](=O)[O-])cc3)N(Nc3ccccc3)C2C(=O)N1c1ccccc1 (stereo not given)	1.32	0.3	0.585	4.07 (inactive)	0.466	0.273	-0.0215	0.481	-0.521	0.87
COCCOC(=O)N1C(=O)[C@@]2(c3cc(C#CCCO)ccc31)[C@H](C(=O)N1CCN(c3ncccn3)CC1)[C@H]1C(=O)O[C@H](c3ccccc3)[C@H](c3ccccc3)N1[C@@H]2c1ccc(O)cc1	1.3	-0.499	-0.345	0.894 (inactive)	1.16	1.01	0.368	0.698	-0.0017	-0.242
CC(c1ccccc1)C(O)C1C=CC2C(=O)N(c3ccccc3)C(=O)C2N1Nc1ccc(C#N)cc1 (stereo not given)	1.27	0.0897	0.582	-0.44 (inactive)	0.975	1.32	0.702	1.48	-0.163	0.251
C=CCC(OC(C)=O)[C@@H]1[C@@H](N(Cc2ccc(-c3ccccc3)cc2)C(=O)c2ccc(-c3ccccc3)cc2)c2cc(OCCCO)ccc2N1C(=O)c1ccc2ccccc2n1 (stereo not given in full)	0.212	0.103	0.168	-1.27 (inactive)	0.46	0.213	-0.486	0.204	-0.328	1.38
COCCOC(=O)N1C(=O)[C@@]2(c3cc(C#CCC(C(=O)OC)C(=O)OC)ccc31)[C@H](C(N)=O)[C@H]1C(=O)O[C@H](c3ccccc3)[C@H](c3ccccc3)N1[C@@H]2c1ccc(OCCO)cc1	1.13	0.271	0.25	-0.517 (inactive)	1.11	1.31	0.776	1.01	0.614	0.444
COCCOC(=O)N1C(=O)[C@@]2(c3cc(C#CCC(C(=O)OC)C(=O)OC)ccc31)[C@H](C(=O)N1CCCCCCC1)[C@H]1C(=O)O[C@H](c3ccccc3)[C@H](c3ccccc3)N1[C@@H]2c1ccccc1OCCO	1.61	2.62	1.59	-0.815 (inactive)	0.547	1.32	0.893	1.67	0.987	1.96
CC(C)(C)N1CC=CC23O[C@@H]4/C=C\CCCOC(=O)C4[C@H]2C(=O)N(CCCCCCO)[C@@H]3C1=O (stereo not given in full)	0.873	-0.204	0.63	-0.725 (inactive)	-0.374	-0.749	-0.741	0.0927	-0.857	0.705
O=C1OCCC=C[C@H]2OC34C=CCN(CCN5CCOCC5)C(=O)[C@H]3N(CCCO)C(=O)[C@@H]4C12 (stereo not given in full)	1.41	-0.242	0.119	-1.12 (inactive)	-0.272	-0.869	-0.938	-0.549	-0.0385	0.564
CCc1cccc(NC(=O)O[C@H]2[C@H](OC(=O)Nc3ccc4c(c3)OCO4)[C@H](OC(=O)Nc3ccc4c(c3)OCO4)[C@@H](OC)O[C@@H]2CO)c1	1.44	-0.154	0.226	-1.34 (inactive)	0.699	1.32	-0.438	0.791	0.129	0.627
COC(=O)[C@@]1(CCS(=O)(=O)c2ccccc2)N=C(c2ccc(OCCCO)cc2)O[C@H]1c1ccccc1N=[N+]=[N-]	1.52	0.336	0.475	0.177 (inactive)	0.419	1.29	0.491	0.969	0.425	0.865
COCCOC(=O)N1C(=O)[C@@]2(c3cc(C#Cc4ccc(OC)cc4)ccc31)[C@H](C(=O)Nc1nc3ccccc3s1)[C@H]1C(=O)O[C@H](c3ccccc3)[C@H](c3ccccc3)N1[C@@H]2c1ccccc1OCCO	0.655	-0.0582	-0.149	-2.03 (inactive)	0.517	0.731	0.29	0.909	0.534	0.629
CCCC[C@H]1OB(O)C[C@H]2C1=C(COC)C[C@H]1C(=O)C=CC(=O)[C@H]12	0.351	-0.177	-0.461	0.635 (inactive)	0.6	0.385	0.645	1.07	0.717	1.21
C[C@H]1C2[C@H](Cc3ccccc3)NC(=O)[C@]23C(=O)NCC(=O)N2CCC[C@H]2C(=O)NC/C=C\C/C=C/C3[C@@H]2O[C@]12C (stereo not given in full)	1	-0.22	-0.6	0.0829 (inactive)	0.269	-0.0567	0.136	0.201	0.376	1.43
C=C(CCCC)/C(=C/C[C@H](OC(C)=O)c1cccc(OCCO)c1)c1cc(C(=O)OC)ccc1OC	0.286	-0.197	-0.096	-0.325 (inactive)	0.148	-0.157	-0.842	-0.574	-0.344	0.518

SMILES	composite z-score [1]	composite z-score [2]	composite z-score [3]	z-score [4]	composite z-score [5]	composite z-score [6]	composite z-score [7]	composite z-score [8]	composite z-score [9]	composite z-score [10]
CC(C)CNC(=O)[C@@]1(C)c2ccccc2C(=O)N(Cc2cc(F)cc(C(F)(F)F)c2)[C@H]1c1ccc(CO)cc1	0.972	-0.162	0.35	0.451 (inactive)	0.398	0.729	0.181	0.379	0.343	0.938
COCCCNC(=O)[C@@]1(Sc2ccc(C)cc2)CC(=O)N(C2CCCCC2)[C@@H]1c1ccc(CO)cc1I	1.06	0.79	0.629	-0.924 (inactive)	1.01	1.28	0.549	1.38	0.216	-0.148
COC(=O)[C@@]1(CCC(=O)OC(C)(C)C)N=C(c2ccc(OCCCO)cc2)O[C@H]1c1ccccc1CN=[N+]=[N-]	1.3	0.425	0.87	1.29 (inactive)	-0.035	-0.546	-0.827	0.157	-0.346	0.282
C=CCC(OC(C)=O)[C@@H]1[C@@H](N(Cc2cccc3ccccc23)C(=O)c2ccc(-c3ccccc3)cc2)c2cc(OCCCO)ccc2N1C(=O)c1ccc2ccccc2n1 (stereo not given in full)	0.0273	0.052	0.265	-0.395 (inactive)	0.186	0.159	-0.0618	0.389	0.19	1.31
CC(C)C[C@@H]1NC(=O)C([C@@H](C)OCc2ccccc2)NC(=O)[C@@]23C(=O)N[C@@H](Cc4ccccc4)C2[C@H](C)[C@@]2(C)O[C@H]2C3/C=C/CC/C=C/CNC1=O (stereo not given in full)	1.38	-0.309	-0.475	-1.62 (inactive)	0.699	0.517	0.432	0.721	0.445	1.13
N#Cc1ccc(C(O)C2C=CC3C(=O)NC(=O)C3N2Nc2ccccn2)cc1 (stereo not given)	0.348	-0.164	0.425	-0.785 (inactive)	0.0221	0.137	0.362	-0.193	0.0057	0.921
COc1ccc(C#Cc2ccc3c(c2)[C@]2(C(=O)N3)[C@H](c3ccc(OCCO)cc3)N3[C@H](c4ccccc4)[C@H](c4ccccc4)OC(=O)[C@H]3[C@@H]2C(=O)O)cc1	0.955	0.606	0.176	-1.35 (inactive)	1.42	1.22	0.398	1.44	0.183	0.751
NC(=O)NCC#Cc1ccc2c(c1)[C@]1(C(=O)N2)[C@H](C(=O)N2CCCCCCC2)[C@H]2C(=O)O[C@H](c3ccccc3)[C@H](c3ccccc3)N2[C@@H]1c1ccc(O)cc1	1.63	2.7	1.47	-0.15 (inactive)	1.4	0.919	1.27	1.51	1.63	1.49
COc1ccc(NN2C(C(O)c3cc(C(F)(F)F)cc(C(F)(F)F)c3)C=CC3C(=O)N(C4CCCCC4)C(=O)C32)cc1 (stereo not given)	1.12	1.28	0.751	-1.08 (inactive)	0.37	0.977	0.0981	0.384	-0.292	0.639
CC(=O)NCCCC[C@@H]1NC(=O)[C@@H]2C[C@H](C(=O)NCCCCCC[N+](C)(C)C)[C@H](c3ccc(O)cc3)N2C1=O	1.42	-0.134	-0.208	-0.0826 (inactive)	0.518	0.224	0.0882	0.977	1.12	0.645
O=C1C2C=CC(C(O)c3cccc(O)c3)N(Nc3ccccc3F)C2C(=O)N1c1ccccc1 (stereo not given)	1.86	-0.143	0.247	-3.1 (inactive)	-0.177	-0.127	-0.175	0.338	-0.128	0.452
CC(C)C[C@H]1NC(=O)[C@H](Cc2ccccc2)NC(=O)[C@@]23C(=O)N[C@@H](Cc4ccccc4)C2[C@H](C)[C@@]2(C)O[C@H]2C3/C=C/C/C=C\CNC1=O (stereo not given in full)	1.19	0.0099	-0.4	-0.514 (inactive)	0.916	0.979	0.121	0.676	0.726	1.12
CC(C)[Si](C#CCCCC#N)(O[C@H](c1ccccc1)c1cn([C@H](C)c2ccccc2)nn1)C(C)C	0.475	0.0086	-0.453	-3.01 (inactive)	0.524	0.973	0.22	1.08	0.668	-0.301
C=CCOC(=O)[C@H]1[C@@H]2C(=O)O[C@@H](c3ccccc3)[C@@H](c3ccccc3)N2[C@@H](c2ccc(OCCOC(=O)[C@H]3C[C@H]4C(=O)NCC(=O)N4[C@H]3c3ccc(O)cc3)cc2)[C@]12C(=O)Nc1ccc(I)cc12	1.41	-0.144	-0.335	0.0882 (inactive)	0.669	0.821	0.63	0.915	1.12	0.236
CCCCN1CC=CC23O[C@@H]4C=CCOC(=O)[C@@H]4[C@H]2C(=O)N(CCO)[C@@H]3C1=O (stereo not given in full)	1.58	0.125	0.537	0.499 (inactive)	-1.25	-0.641	-1.54	-1.24	-1.58	-0.112
